ER stress surv = ER stress cell death inhibition. CSM14.1 thapsigargin ER stress survival, ATP luminescence. relative survival (cellular ATP), % at 15 µg/mL (by protocol). actives 0.33% (n = 48,000);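 active = survival measured by cellular ATP above 50% at 15 µg/ml in the first screen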;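 also: cell death triggered by about 15 µM thapsigargin; ATP read 24 h after thapsigargin was added; plate controls were thapsigargin with DMSO for no effect and DMSO without thapsigargin for full effect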
Active calls of the source: *. The entries come from a sample that favours hits as a whole.

SMILES | ER stress surv
COc1ccc(-c2nc(-c3ccc(O)cc3)[nH]c2-c2ccc(OC)cc2)cc1 | -9.8
COc1ccc(/C=N/OCC(=O)N2CCN(C(c3ccccc3)c3ccccc3)CC2)cc1OC | 116.3*
Clc1ccc(CNC23CN4CN(CN(C4)C2)C3)cc1 | 6.0
COc1nccc(Nc2ccccc2)c1C#N | 2.0
COc1cc(NC(=O)c2cccc(OCc3ccccc3)c2)ccc1NC(=O)c1ccco1 | 0.7
O=[N+]([O-])c1ccc(C(=S)N2CCCCC2)cc1 | 0.9
CC1CC(Nc2ccccc2)c2ccccc2N1C(=O)/C=C/c1ccco1 (configuration not stated) | 50.8*
COc1ccccc1C(=O)N1CCN(Cc2ccccc2[N+](=O)[O-])CC1 | 2.8
Cc1ccc(C2Nc3ccccc3NC3=C2C(=O)CC(c2ccc(Cl)cc2)C3)cc1[N+](=O)[O-] (configuration not stated) | 6.7
CCOC(=O)Cn1c(C(F)(F)F)nc2ccccc21 | 1.7
COc1ccc(C(=O)N/C(=C\c2ccc(Cl)cc2)C(=O)NCC2CCCO2)cc1 (configuration not stated) | 0.2
COc1ccc(C2CC(=O)C3=C(C2)Nc2ccccc2NC3c2ccc(OC(C)=O)c(OC)c2)cc1OC (configuration not stated) | 3.0
CCCCOC(=O)C1=C(C)NC2=C(C(=O)CC(c3ccccc3)C2)C1c1ccco1 (configuration not stated) | 68.1*
O=C1CC(c2ccccc2)CC2=C1C(c1ccc(Cl)c([N+](=O)[O-])c1)Nc1ccccc1N2 (configuration not stated) | 99.6*
COc1ccc(C2CC(=O)C3=C(C2)Nc2ccccc2NC3c2c(F)cccc2Cl)cc1 (configuration not stated) | 0.6
CN(C)c1nccc(N(Cc2ccccc2)Cc2ccccc2)c1C#N | 82.6*
O=C(Nc1ccc(Cl)c(Cl)c1)c1cnn2c1NC(c1ccc(Br)cc1)CC2C(F)(F)F (configuration not stated) | 1.3
COc1ccc(C2Nc3ccccc3NC3=C2C(=O)CC(c2ccccc2)C3)cc1OC (configuration not stated) | 6.9
CC1(C)CC(=O)C2=C(C1)Nc1ccccc1N(C(=O)c1ccccc1)C2c1ccc(C#N)cc1 (configuration not stated) | 16.5
CCC(Oc1ccccc1)C(=O)N1CCN(C(c2ccccc2)c2ccccc2)CC1 (configuration not stated) | 47.3
CC12CC3CC(C)(C1)CC(CNC(=S)Nc1ccccc1)(C3)C2 | -2.4
CC1CC(Nc2ccccc2)c2ccccc2N1C(=O)c1cccc(Br)c1 (configuration not stated) | 6.2
O=C1CC(c2ccccc2)CC2=C1C(c1ccc(Br)cc1)Nc1ccccc1N2 (configuration not stated) | 11.9
CCC(=O)N1c2ccccc2NC2=C(C(=O)CC(C)(C)C2)C1c1ccc(N(CC)CC)cc1 (configuration not stated) | 53.3*
Cc1cc([N+](=O)[O-])ccc1-c1ccc(C(=O)Nc2ccc(N3CCOCC3)cc2)o1 | -4.0
SMILES | ER stress surv
COC(=O)CN(c1cccc(Br)c1)S(C)(=O)=O | -2.8
O=C(c1cccc(C(=O)N2CCN(c3cccc(Cl)c3)CC2)c1)N1CCN(c2cccc(Cl)c2)CC1 | 98.6*
COc1ccc(C2CC(=O)C3=C(C2)Nc2ccccc2NC3c2ccccc2C(F)(F)F)cc1OC (configuration not stated) | 124.1*
O=c1c2ccccc2nc(/C=C\c2ccccc2O)n1-c1cccc2ccccc12 | -2.9
COc1ccc(C2Nc3ccccc3NC3=C2C(=O)CC(c2ccc(OC)c(OC)c2)C3)cc1 (configuration not stated) | 5.3
COc1ccc(CC(=O)N2CCN(c3cccc(Cl)c3)CC2)cc1OC | 7.1
CCC(=O)N1c2ccccc2NC2=C(C(=O)CC(c3ccccc3)C2)C1c1cccnc1 (configuration not stated) | 2.8
COc1ccc(C2C3=C(CC(c4ccccc4)CC3=O)Nc3ccccc3N2C(=O)C(C)C)cc1OC (configuration not stated) | 2.3
COc1ccc(C2CC(=O)C3=C(C2)Nc2ccccc2NC3c2ccc(OCc3ccccc3)c(OC)c2)cc1OC (configuration not stated) | 125.1*
COc1ccc(CN2CCN(C(=O)c3cccs3)CC2)cc1OC | -8.9
COc1ccc(C2Nc3ccccc3NC3=C2C(=O)CC(C)(C)C3)cc1OCc1ccccc1 (configuration not stated) | 7.3
O=C(Nc1ccc(F)c([N+](=O)[O-])c1)c1cnccn1 | 7.2
O=C(Nc1ccc(S(=O)(=O)Nc2nccs2)cc1)c1cc(-c2ccc(Br)cc2)nc2ccccc12 | 1.0
COc1ccc(C2CC(=O)C3=C(C2)Nc2ccccc2NC3c2ccccc2Br)cc1OC (configuration not stated) | 5.0
COc1ccc(C(=O)N/C(=C\c2ccccc2)C(=O)NCCCN(C)C)cc1 | -0.6
CCOC(=O)c1cnc2c(-c3ccccc3)c(C)nn2c1C | 8.7
COc1ccc(C2CC(=O)C3=C(C2)Nc2ccccc2NC3c2cccc3ccccc23)cc1OC (configuration not stated) | -0.6
COc1ccc(CCNC(=O)/C(=C/c2ccc(Cl)cc2)NC(=O)c2ccc(C)cc2)cc1OC | 0.1
CN(C)c1nc(-c2ccccc2)cc(-c2ccccc2)n1 | 2.3
COc1cccc(/C=C2\SC(=S)N(CCC(=O)O)C2=O)c1 | 7.9
CCN(CC)c1ccc(Nc2nc(-c3sc(N)nc3C)cs2)cc1 | 72.2*
O=C(Nc1ccc(Cc2ccncc2)cc1)c1ccc2ccccc2n1 | -1.3
COc1ccc(-n2nc3cc(C)c(NC(=O)c4ccc5c(c4)OCCO5)cc3n2)cc1 | -4.6
CN(C)Cn1c(O)c(N=NC(=O)c2ccncc2)c2cc(Br)ccc21 | -1.7
O=C1CC(c2ccccc2)CC2=C1C(c1ccc(F)cc1)Nc1ccccc1N2 (configuration not stated) | 8.5
SMILES | ER stress surv
CCn1c2ccccc2c2cc(CN3CCN(Cc4ccc(OC)c(Br)c4)CC3)ccc21 | 2.4
CCN(CC)c1ccc(Nc2nc(-c3c(C)nc4ccccn34)cs2)cc1 | 44.5
O=C(NCc1cccnc1)C(c1ccccc1)c1ccccc1 | 24.8
O=C(c1cccs1)N1CCN(Cc2ccc(Cl)cc2)CC1 | -4.0
O=C(NCCNC(=O)c1cccs1)c1cccs1 | 3.7
N#CCc1nc(-c2ccc([N+](=O)[O-])cc2)cs1 | -0.8
CC(=O)c1cc(O)cc(S(=O)(=O)c2ccc(C)cc2)c1O | 3.2
Cc1cccc(Cc2cnc(NC(=O)CCCN3C(=O)/C(=C/c4ccccc4)SC3=S)s2)c1 | 16.3
O=C1CC(c2ccccc2)CC2=C1C(c1cc(Br)ccc1F)Nc1ccccc1N2 (configuration not stated) | 79.7*
O=C1CC(c2ccccc2)CC2=C1C(c1ccc(OCc3ccccc3)cc1)Nc1ccccc1N2 (configuration not stated) | -1.2
O=c1[nH]c(=O)n(-c2ccccc2Cl)c(O)c1C=Nc1cccc(F)c1 | 19.9
